Data on 7 compounds can be found in PubChem BioAssay (NCI).

Compounds without any hit were thinned out: in the full panel of roughly 83,000, 20% have a hit.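 Growth was measured after 48 h exposure to one concentration of compound in 96-well plates. Values under 10 count as active.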 Unmarked numbers belong to inactive results. Calls of active or inactive are those of the source.

Some test systems named below: NCI-H23 lung; NCI-H226 lung; NCI-H322M lung; HOP-62 NSCLC; NCI-H460 lung; NCI-H522 lung; A549/ATCC NSCLC; 786-0 renal; COLO 205 colon; DU-145 prostate; K-562 leukemia; MALME-3M melanoma; MDA-MB-231 breast; RXF 393 renal; SF-268 CNS; SF-295 CNS; SF-539 CNS; UACC-257 melanoma; M14 melanoma.
Holding throughout (experiment): NCI-60 one-dose screen, 48 h (100 = growth as untreated, 0 = no growth, -100 = all killed)
What all share (settings): 10 µM unless noted

As for `CC[C@@H](CO)Nc1ccc2ncc(C#Cc3cncc(C(=O)Nc4ccc(CN5CCN(C)CC5)c(C(F)(F)F)c4)c3)n2n1`, the growth in the test with NCI-H23 lung is -71.5% (active); in the test with NCI-H226 lung it was -39.4% (active); in the test on NCI-H322M lung, -30.1% (active); in the test on HOP-62 NSCLC it was -71.7% (active); with NCI-H460 lung it was -88.8% (active); with NCI-H522 lung it was -76.1% (active). In addition, the growth in the test on A549/ATCC NSCLC is -35.3% (active); in the test with 786-0 renal, -96.8% (active); in the test on COLO 205 colon, -87.2% (active); with DU-145 prostate, -82.4% (active); in the test on K-562 leukemia it was 0.898% (active); in the test with MALME-3M melanoma it was -82.2% (active). The growth with MDA-MB-231 breast is -58.3% (active); in the test with RXF 393 renal it was -96.2% (active); in the test on SF-268 CNS, -60.4% (active); in the test with SF-295 CNS, -84.7% (active); with SF-539 CNS, -82.1% (active); in the test on UACC-257 melanoma, -84.8% (active). In addition, the growth in the test with M14 melanoma was -92% (active).
Take `CCNC(=O)N1CCc2cc(OC)c(OCCc3ccc(OC)nc3)cc2C1c1ccc(OC)cc1C` (stereo not drawn): the growth in the test on NCI-H23 lung is 44.8%; in the test on NCI-H226 lung it was 38.5%; with NCI-H322M lung it was 55.6%; with HOP-62 NSCLC it was 31%; in the test on NCI-H460 lung, 3.64% (active); in the test with NCI-H522 lung, 19.4%. The growth was 30.4% in the test on A549/ATCC NSCLC; 22.9% with 786-0 renal; 29.3% in the test on COLO 205 colon; 40.6% in the test with DU-145 prostate; 20% in the test with K-562 leukemia; 49.5% with MALME-3M melanoma. Moreover, the growth was 52.8% in the test with MDA-MB-231 breast; 24.7% in the test on RXF 393 renal; 32.9% with SF-268 CNS; 18.2% with SF-295 CNS; 22.6% with SF-539 CNS; 47% with UACC-257 melanoma. For the same compound, in the test on M14 melanoma, the growth was 29.7%.
Turning to `CCc1cccc2c3c(sc12)C(c1ccc(OC)cc1)C(C#N)=C(/N=C/c1ccc(Cl)cc1)O3` (stereo not drawn), the growth was 19.9% in the test with NCI-H23 lung; 41.2% with NCI-H226 lung; 55.1% in the test with NCI-H322M lung; 33.8% in the test on HOP-62 NSCLC; 11.5% in the test with NCI-H460 lung; -40.4% (active) in the test with NCI-H522 lung. Moreover, the growth in the test with A549/ATCC NSCLC was 41.5%; in the test with 786-0 renal, 39.3%; in the test on COLO 205 colon, -18.9% (active); with DU-145 prostate it was 18.8%; with K-562 leukemia, 11.1%; in the test with MALME-3M melanoma, 48.3%. The growth was 40.3% with MDA-MB-231 breast; -11.4% (active) in the test on RXF 393 renal; 60% in the test on SF-268 CNS; 6.9% (active) with SF-295 CNS; 1.2% (active) in the test on SF-539 CNS; 72% with UACC-257 melanoma. The growth in the test with M14 melanoma is 4.74% (active).
With `CCCn1cnc2c(c1=N)C(c1ccc(OC)cc1)c1sc3c(CC)cccc3c1O2` (stereo not drawn), the growth is 18.9% with NCI-H23 lung; 57% in the test on NCI-H226 lung; 37.6% in the test with NCI-H322M lung; 38.8% in the test with HOP-62 NSCLC; 10.1% with NCI-H460 lung; -14.3% (active) with NCI-H522 lung. Also, the growth with A549/ATCC NSCLC was 40.6%; in the test on 786-0 renal, 32.3%; in the test with COLO 205 colon it was 13.9%; with DU-145 prostate, 16.7%; with K-562 leukemia, 13.1%; with MALME-3M melanoma it was 53.5%. The growth in the test with MDA-MB-231 breast was 29.1%; with RXF 393 renal, -13.3% (active); in the test on SF-268 CNS, 45.1%; in the test on SF-295 CNS, -18.1% (active); in the test on SF-539 CNS, -22% (active); in the test on UACC-257 melanoma it was 81.9%. Further, the growth with M14 melanoma was 2.9% (active).
Regarding `O=C(CSc1nnc(-c2ccc(Cl)cc2)n1-c1ccccc1)Nc1cccc(Cl)c1`, the growth in the test on NCI-H23 lung was 49.5%; with NCI-H226 lung it was 46.3%; with NCI-H322M lung it was 55.5%; in the test on HOP-62 NSCLC it was 104%; in the test with NCI-H460 lung, 47.9%; with NCI-H522 lung, 69.8%. The growth with A549/ATCC NSCLC is 25.7%; in the test on 786-0 renal it was 28.1%; in the test with COLO 205 colon it was 82.1%; with DU-145 prostate it was 64.6%; in the test with K-562 leukemia it was 61.9%; in the test on MALME-3M melanoma, 75.9%. The growth is 36.3% in the test on MDA-MB-231 breast; 70.8% in the test with RXF 393 renal; 76.1% in the test on SF-268 CNS; 27.2% in the test with SF-295 CNS; 50.9% with SF-539 CNS; 90.4% in the test on UACC-257 melanoma. Besides, in the test on M14 melanoma, the growth is 72.8%.
Take `CN(C)CCN(C)c1ccc2ncc(C#Cc3cncc(C(=O)Nc4ccc(CN5CCN(C)CC5)c(C(F)(F)F)c4)c3)n2n1`: the growth is -66.4% (active) in the test with NCI-H23 lung; 64.3% in the test on NCI-H226 lung; 89% in the test with NCI-H322M lung; 33.6% with HOP-62 NSCLC; -76% (active) in the test on NCI-H460 lung; 97% with NCI-H522 lung. Also, the growth was -40.5% (active) in the test with A549/ATCC NSCLC; 90.9% with 786-0 renal; 25.1% in the test on COLO 205 colon; -59.2% (active) with DU-145 prostate; 3.58% (active) in the test with K-562 leukemia; 61.9% in the test on MALME-3M melanoma. Besides, the growth in the test on MDA-MB-231 breast is -53.4% (active); with RXF 393 renal, -90.1% (active); in the test with SF-268 CNS it was 64.6%; with SF-295 CNS, 83.8%; in the test on SF-539 CNS, -9.03% (active); with UACC-257 melanoma, 107%. In addition, the growth in the test with M14 melanoma was -80.8% (active).
Consider `COc1ccc(-n2c(SCc3nnc(NC(=O)c4ccc(Br)cc4)s3)nc3cc(OC)c(OC)cc3c2=O)cc1`, for which the growth in the test on NCI-H23 lung is 92.5%; in the test on NCI-H226 lung, 74%; with NCI-H322M lung it was 85.5%; in the test on HOP-62 NSCLC it was 92.3%; in the test on NCI-H460 lung it was 93.5%; in the test on NCI-H522 lung, 89.2%. Further, the growth in the test on A549/ATCC NSCLC is 102%; in the test with 786-0 renal, 105%; in the test with COLO 205 colon, 104%; in the test on DU-145 prostate, 89.4%; with K-562 leukemia it was 100%; in the test on MALME-3M melanoma it was 92.2%. The growth with MDA-MB-231 breast is 87.9%; in the test with RXF 393 renal, 104%; in the test on SF-268 CNS, 86.4%; with SF-295 CNS, 93.2%; in the test with SF-539 CNS, 92.9%; in the test with UACC-257 melanoma it was 101%. The growth with M14 melanoma was 92.5%.
